The subject of test [1] is PA-1. Nature of the test: Primary qHTS to identify gynecologic anti-cancer compounds using libraries of approved drugs and bioactive compounds (AID 1345084). Also: nearly all actives have a fitted effect of over 55% in size. The conditions noted are these: Gynecologic cancer cell panel viability, ATPlite luminescence, 48 h; series mostly up to 57.5 µM. The procedure, abridged:
(§1)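 Cytotoxicity screen measuring ATP content by luciferase luminescence. Each compound is applied at five concentrations for 48 h at 37 C with 5% CO2.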

Test [2] deals with SKOV3. Described as above. The conditions noted are these: Gynecologic cancer cell panel viability, ATPlite luminescence, 48 h; series mostly up to 57.5 µM. The essentials: as §1
In test [3] the test system is Tov-21-G. The test is described as above. The following applies: Gynecologic cancer cell panel viability, ATPlite luminescence, 48 h; series mostly up to 57.5 µM. The essentials:
as §1

The subject of test [4] is Tov112D. The description is as above. The conditions noted are these: Gynecologic cancer cell panel viability, ATPlite luminescence, 48 h; series mostly up to 57.5 µM. The procedure, abridged:
as §1

Test [5] can be described thus: Drug repurposing screens with cells derived from glioblastoma tumor samples (AID 1345199). Also: nearly all actives have a fitted effect of over 40% in size. Also: potency is read from the fitted curve at half-maximal effect. The following applies: GBM patient neurospheres viability, ATP luminescence, 48 h. The procedure, abridged: (§2)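 Four patient lines of CD133+ GBM neurospheres were screened at several concentrations; hits were retested in those lines plus three slower-growing GBM lines, using 48-hour treatment and ATP-based viability.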

Test [6] has as its system astro. The test is described as above. The following applies: viability, ATP luminescence, 48 h; series mostly up to 45.9 µM. The essentials: as §2
Where [7] appears, read: at 45.9 µM (top of the series), tumour line B.
[8] abbreviates: at 45.9 µM (top of the series), tumour line D.
Setting [9] is: at 46 µM (top of the series), tumour line A.
The mark [10] stands for this setting: at 46.1 µM (top of the series), tumour line C.

Data on 18 compounds can be found in PubChem BioAssay (NCATS).

SMILES strings stand for the structures. Inconclusive results are not listed. The source made the active and inactive calls. Calls follow the shape of the dose curve; as a rule, active = well fitted curve in the direction sought with a large enough effect; inconclusive = small, poorly fitted or top-dose-only effect, or another doubt; inactive = no such curve, though single readings can be large; an effect the other way counts as inactive or inconclusive.
% is scaled to controls: 0 for no effect and ±100 for the full control effect.

`CC1CN(c2cc3c(cc2F)c(=O)c(C(=O)O)cn3-c2ccc(F)cc2F)CCN1` (configuration not stated): the activity change, negative = cytotoxicity was 6.96% [at 6.55 µM] (inactive) in test [1], -2.15% [at 6.55 µM] (inactive) in test [2], -0.759% [at 6.55 µM] (inactive) in test [3] and -5.84% [at 6.55 µM] (inactive) in test [4]. For the same compound, the activity, negative = cell killing in test [5] (setting [7]) is -0.773% (inactive); in test [5] (setting [8]) it was -11% (inactive); in test [5] (setting [9]) it was -6.24% (inactive); in test [5] (setting [10]) it was -10.7% (inactive). Besides, the Potency result in test [6] is “inactive”.
For the compound `Nc1c[n+](N2CCOCC2)no1`, the Potency entry in test [1], in test [2], in test [3], in test [4] and in test [6] was “inactive” in each case. The activity, negative = cell killing in test [5] (setting [7]) is 3.67% (inactive); in test [5] (setting [8]) it was -1.79% (inactive); in test [5] (setting [9]), -15.9% (inactive); in test [5] (setting [10]) it was -4.45% (inactive).
Take `CO/N=C(/C(=O)N[C@@H]1C(=O)N2C(C(=O)O)=C(Cn3nnc(C)n3)CS[C@H]12)c1csc(N)n1`: the Potency result in test [1], in test [2], in test [3], in test [4] and in test [6] was “inactive” in each case. Also, the activity, negative = cell killing was -1.74% (inactive) in test [5] (setting [7]), 2.54% (inactive) in test [5] (setting [8]), -14.3% (inactive) in test [5] (setting [9]) and 9.89% (inactive) in test [5] (setting [10]).
Consider `CC(=O)OCC(=O)[C@@]1(O)[C@H](OC(C)=O)C[C@H]2[C@@H]3CCC4=CC(=O)C=C[C@]4(C)[C@@]3(F)[C@@H](O)C[C@@]21C`, for which the Potency result in test [1], in test [2], in test [3], in test [4] and in test [6] was “inactive” in each case. The activity, negative = cell killing in test [5] (setting [7]) was -11.4% (inactive); in test [5] (setting [8]) it was -13% (inactive); in test [5] (setting [9]), -9.78% (inactive); in test [5] (setting [10]), -2.85% (inactive).
For `Cc1ccc(/C=N/n2c(-c3ccccc3)csc2=S)cc1`, the Potency result in test [1], in test [2], in test [3], in test [4] and in test [6] was “inactive” each time. Also, the activity, negative = cell killing in test [5] (setting [7]) is -0.779% (inactive); in test [5] (setting [8]), -6.23% (inactive); in test [5] (setting [10]), -16.1% (inactive). Further, the Potency in test [5] (tumour line A) is 17.8 µM (active).
On to `C=CC[N+]1([C@H]2C[C@H]3[C@@H]4CC[C@H]5C[C@H](OC(C)=O)[C@@H](N6CCCCC6)C[C@]5(C)[C@H]4CC[C@]3(C)[C@H]2OC(=O)CC)CCCCC1`, for which the Potency entry in test [1], in test [2], in test [3], in test [4] and in test [6] was “inactive” each time. Besides, the activity, negative = cell killing in test [5] (setting [7]) was -10% (inactive); in test [5] (setting [8]), -23% (inactive); in test [5] (setting [10]) it was -14.4% (inactive). For the same compound, the Potency in test [5] (tumour line A) was 6.31 µM (active).
For `CCCC(=O)O[C@]1(C(=O)COC(=O)CC)CC[C@H]2[C@@H]3CCC4=CC(=O)CC[C@]4(C)[C@H]3[C@@H](O)C[C@@]21C`, the Potency result in test [1], in test [2], in test [3], in test [4] and in test [6] was “inactive” in each case. The activity, negative = cell killing was -1.31% (inactive) in test [5] (setting [7]), -7.61% (inactive) in test [5] (setting [8]), -4.97% (inactive) in test [5] (setting [9]) and 15.1% (inactive) in test [5] (setting [10]).
As for `CN1C(=O)CC(C)(c2ccccc2)C1=O` (configuration not stated), the Potency result in test [1], in test [2], in test [3], in test [4] and in test [6] was “inactive” in each case. The activity, negative = cell killing in test [5] (setting [7]) was -1.54% (inactive); in test [5] (setting [8]) it was 0.352% (inactive); in test [5] (setting [9]), -33.9% (inactive); in test [5] (setting [10]), -2.82% (inactive).
`CN1[C@@H]2CC[C@H]1CC(NC(=O)n1c(=O)[nH]c3ccccc31)C2` (some centres not stated): the Potency entry in test [1], in test [2], in test [3], in test [4] and in test [6] was “inactive” throughout. The activity, negative = cell killing in test [5] (setting [7]) was 3.71% (inactive); in test [5] (setting [8]) it was -10.2% (inactive); in test [5] (setting [10]), 9.49% (inactive). Further, the Potency in test [5] (tumour line A) is 28.2 µM (active).
Regarding `CCO[C@H](Cc1ccc(OCCc2ccc(OS(C)(=O)=O)cc2)cc1)C(=O)O`, the Potency result in test [1], in test [2], in test [3], in test [4] and in test [6] was “inactive” each time. For the same compound, the activity, negative = cell killing is -8.78% (inactive) in test [5] (setting [7]), -11.2% (inactive) in test [5] (setting [8]) and -26% (inactive) in test [5] (setting [10]). Further, in test [5] (tumour line A), the Potency was 14.1 µM (active).
`CC(=O)OCC(=O)[C@@]1(O)CCC2C3CCC4=CC(=O)CC[C@]4(C)C3[C@@H](O)C[C@@]21C` (some centres not stated): the Potency entry in test [1], in test [2], in test [3], in test [4] and in test [6] was “inactive” in each case. Besides, the activity, negative = cell killing in test [5] (setting [7]) was -6.98% (inactive); in test [5] (setting [8]), -11.4% (inactive); in test [5] (setting [9]) it was -11.4% (inactive); in test [5] (setting [10]), 20.9% (inactive).
`CN1CCCN=C1/C=C/c1cccs1`: the Potency result in test [1], in test [2], in test [3], in test [4] and in test [6] was “inactive” in each case. Further, the activity, negative = cell killing was -1.18% (inactive) in test [5] (setting [7]), -9.69% (inactive) in test [5] (setting [8]), -29.5% (inactive) in test [5] (setting [9]) and 6.9% (inactive) in test [5] (setting [10]).
On to `O=C(OCC(COC(=O)c1cccnc1)(COC(=O)c1cccnc1)COC(=O)c1cccnc1)c1cccnc1`, for which the Potency result in test [1], in test [2], in test [3], in test [4] and in test [6] was “inactive” in each case. The activity, negative = cell killing is -3.98% (inactive) in test [5] (setting [7]), 3.04% (inactive) in test [5] (setting [8]) and -10.2% (inactive) in test [5] (setting [10]). Moreover, the Potency in test [5] (tumour line A) was 14.1 µM (active).
As to `O=C(O)c1[nH]n(-c2ccc(S(=O)(=O)O)cc2)c(=O)c1N=Nc1ccc(S(=O)(=O)O)cc1`, the Potency result in test [1], in test [2], in test [3], in test [4] and in test [6] was “inactive” each time. For the same compound, the values for the activity, negative = cell killing in test [5] (setting [7]), in test [5] (setting [8]) and in test [5] (setting [10]) were 1.15% (inactive), -22.4% (inactive) and -16.3% (inactive), respectively. In test [5] (tumour line A), the Potency is 28.2 µM (active).
As for `OCCc1ccccc1`, the Potency result in test [1], in test [2], in test [3], in test [4] and in test [6] was “inactive” in each case. Further, the activity, negative = cell killing in test [5] (setting [7]) was -16.7% (inactive); in test [5] (setting [8]), -5.39% (inactive); in test [5] (setting [9]), -18.5% (inactive); in test [5] (setting [10]) it was 13.1% (inactive).
On to `OCc1cccnc1`, for which the Potency result in test [1], in test [2], in test [3], in test [4] and in test [6] was “inactive” throughout. In addition, the activity, negative = cell killing in test [5] (setting [7]) was -6.38% (inactive); in test [5] (setting [8]) it was -1.28% (inactive); in test [5] (setting [9]) it was -22% (inactive); in test [5] (setting [10]), -5.89% (inactive).
For `Nc1nnnn1-c1ccccc1`, the Potency entry in test [1], in test [2], in test [3], in test [4] and in test [6] was “inactive” throughout. The activity, negative = cell killing in test [5] (setting [7]) was -11.1% (inactive); in test [5] (setting [8]) it was -15.7% (inactive); in test [5] (setting [9]), -29.5% (inactive); in test [5] (setting [10]), 12.1% (inactive).
`CC(=O)Nc1c(I)c(NC(C)=O)c(I)c(C(=O)O)c1I`: the Potency result in test [1], in test [2], in test [3], in test [4] and in test [6] was “inactive” each time. Moreover, the activity, negative = cell killing in test [5] (setting [7]) is -4.92% (inactive); in test [5] (setting [8]), -9.58% (inactive); in test [5] (setting [9]), -18.7% (inactive); in test [5] (setting [10]) it was -9.62% (inactive).
